{"source": "PubChem BioAssay AID435005", "about": "(Broad Institute, 2010)", "note": "Out of some 300,000 compounds screened, about 2,400 (0.8%) were called active. What follows is part of a selection rich in actives, with near analogues and random picks from the rest. A number with no mark means an inactive call.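 The calls were made as follows: active = Every replicate reaches about 75%, or at least half do and their mean reaches it too (limit read from the data); inconclusive = At least half of replicates reach the limit but their mean does not; inactive = Under half of replicates reach the limit.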", "data": [{"assay": "INS-1E beta cell survival under cytokines – luminescence, primary screen (AID 435005);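 also: 0% = cytokine-treated negative control wells and 100% = positive control rescue; higher means more ATP so stronger rescue from cytokine killing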", "conditions": "INS-1E cytokine-induced death, ATP luminescence, 48 h; stronger effect = higher value; percent of positive-control rescue, neutral wells zero; concentration not given here", "values": [{"compound": "Cc1ccc(-c2nn(-c3ccccc3)cc2C(=O)Nc2cccc(S(=O)(=O)N3CCOCC3)c2)cc1", "protection from apoptosis": "1.74%"}, {"compound": "COc1ccccc1OCCNC(=O)C(CCSC)NC(=O)COc1ccccc1", "note": "(stereo not drawn)", "protection from apoptosis": "-1.66%"}, {"compound": "O=C(NCc1ccc2c(c1)OCO2)c1cc([N+](=O)[O-])ccc1N1CCOCC1", "protection from apoptosis": "12.9%"}, {"compound": "COc1ccc(CCNc2cc(N3CCN(C(=O)c4ccccc4OC)CC3)ccc2[N+](=O)[O-])cc1OC", "protection from apoptosis": "85.3% (active)"}, {"compound": "CCOC(=O)c1cnc(-n2nc(C)cc2C)nc1NNc1cc(C)nc(-c2ccccc2)n1", "protection from apoptosis": "84.8% (active)"}, {"compound": "Cc1ccc(SCc2c(C(=O)N/N=C/C3CC=CCC3)nnn2-c2nonc2N)cc1", "note": "(stereo not drawn)", "protection from apoptosis": "-2.44%"}, {"compound": "CCn1nnc2cc(C(=O)Nc3ccc(C(=O)OC(C)C)cc3)ccc21", "protection from apoptosis": "1.63%"}, {"compound": "COc1ccc(CC(=O)Nc2nc(-c3ccc(F)c(F)c3)cs2)cc1OC", "protection from apoptosis": "97.5% (active)"}, {"compound": "COc1cnc(-c2ccccn2)nc1Oc1ccc(C(C)(C)C)cc1", "protection from apoptosis": "97.3% (active)"}, {"compound": "Cc1ccc(CC(=O)Nc2ccc(S(=O)(=O)N3CCOCC3)cc2)cc1C", "protection from apoptosis": "0.192%"}, {"compound": "COc1cccc(/C=N/Nc2ccc(Cl)nn2)c1", "protection from apoptosis": "0.496%"}, {"compound": "COc1ccc(C2CC(c3ccc(Cl)cc3Cl)Nc3nc(N)nn32)cc1OC", "note": "(stereo not drawn)", "protection from apoptosis": "-0.0368%"}, {"compound": "C[C@@H]1CN([C@@H](C)CO)C(=O)c2cc(NC(=O)C3CC3)ccc2O[C@H]1CN(C)C", "protection from apoptosis": "0.593%"}, {"compound": "O=C(Nc1ccccc1Cl)Nc1cccc2cccnc12", "protection from apoptosis": "15.9%"}, {"compound": "COC(=O)c1sc(-c2ccc(C(C)(C)C)cc2)cc1NC(=O)/C=C/C(=O)O", "protection from apoptosis": "99.2% (active)"}, {"compound": "COc1cccc2c(N/N=C/c3ccco3)cc(C)nc12", "protection from apoptosis": "0.451%"}, {"compound": "Clc1ccc(N/N=C/c2cccs2)nn1", "protection from apoptosis": "-1.26%"}, {"compound": "COc1ccc(NS(=O)(=O)c2cc(NC(=O)c3ccc(S(=O)(=O)N(C)C)cc3)ccc2N2CCOCC2)cc1", "protection from apoptosis": "5.26%"}, {"compound": "Cc1ccc(NC(=O)OCc2cncs2)cc1", "protection from apoptosis": "-4.61%"}, {"compound": "CC(NC(=O)COC(=O)Cn1cc(C(F)(F)F)ccc1=O)c1ccccc1", "note": "(stereo not drawn)", "protection from apoptosis": "1.74%"}, {"compound": "Cc1cccc(C(=O)N[C@H](C(=O)NCc2cccs2)C(C)C)c1", "protection from apoptosis": "3.35%"}, {"compound": "COc1ccc(/C=N/Nc2cc(N3CCOCC3)nc(C)n2)c(OC)c1", "protection from apoptosis": "-0.288%"}, {"compound": "COC(=O)c1ccc(/C=C/c2c(-c3ccc(OC)cc3)sc3ccccc23)cc1", "protection from apoptosis": "5.7%"}, {"compound": "CC(C)c1ccc(Cc2nnc(NCCCO)[nH]c2=O)cc1", "protection from apoptosis": "-1.74%"}, {"compound": "CN(C)c1nc(Nc2ccc(Cl)c(Cl)c2)nc(N(C)C)n1", "protection from apoptosis": "2.44%"}, {"compound": "COc1ccc2c(c1)CCNC2Cc1ccc(OC)c(O)c1", "note": "(stereo not drawn)", "protection from apoptosis": "-7.35%"}, {"compound": "COC(=O)C1=C(C)N(Cc2ccccc2)C(=NCCCOC(C)C)N[C@H]1c1ccccc1", "protection from apoptosis": "11.4%"}, {"compound": "CCCCCCCCCCOC(=O)Cn1c(COc2cccc(OC)c2)[n+](C)c2ccccc21", "protection from apoptosis": "109% (active)"}, {"compound": "CCCCCCSc1ccc([C@@H]2[C@H]3C(=O)N(CC)C(=O)[C@H]3[C@]3(C(=O)OC)CCCCN23)cc1", "protection from apoptosis": "2.19%"}, {"compound": "CC1Cc2ccccc2N1C(=O)CSc1nc2ccccc2o1", "note": "(stereo not drawn)", "protection from apoptosis": "104% (active)"}, {"compound": "CCOc1ccc(CN2CCN(Cc3c[nH]c4ccccc34)CC2)cc1", "protection from apoptosis": "76.1% (active)"}, {"compound": "COc1cc(CC(=O)Nc2nc(-c3ccc(F)c(F)c3)cs2)cc(OC)c1OC", "protection from apoptosis": "92.9% (active)"}, {"compound": "O=C(Nc1ccccc1)N1CCC(C(=O)N2CCN(Cc3ccccc3)CC2)CC1", "protection from apoptosis": "-2.8%"}, {"compound": "O=C(Cc1ccccc1)Nc1ccc(NC(=O)c2cccnc2)cc1", "protection from apoptosis": "-0.0371%"}, {"compound": "COc1cc(NS(=O)(=O)c2ccc(NC(C)=O)cc2)cc(OC)c1", "protection from apoptosis": "25.4%"}, {"compound": "CCN(CC)c1ccc(/C=N/Nc2nc(C)cc(C)n2)c(O)c1", "protection from apoptosis": "81.7% (active)"}, {"compound": "O=C(CNC(=O)c1ccccc1F)OCC(=O)c1c[nH]c2ccccc12", "protection from apoptosis": "-14.7%"}, {"compound": "Oc1ccc(Br)cc1/C=N/Nc1ccccn1", "protection from apoptosis": "133% (active)"}, {"compound": "CCOC(=O)c1cnc(-n2nc(C)cc2C)nc1Nc1cccc(C(C)=O)c1", "protection from apoptosis": "8.92%"}, {"compound": "CCC(CO)Oc1cc(NC(=O)c2ccc(Cl)cc2)c2ncn(C(C)C)c2c1", "note": "(stereo not drawn)", "protection from apoptosis": "2.88%"}, {"compound": "CC(=O)c1c(C)[nH]c(C(=O)COc2ccc3c(C)cc(=O)oc3c2)c1C", "protection from apoptosis": "-1.3%"}, {"compound": "CC(C)(C)OC(=O)N/N=C/c1cn(-c2ccccc2)nc1-c1cccnc1", "protection from apoptosis": "2.76%"}, {"compound": "O=C(Nc1cccc(S(=O)(=O)N2CCCC2)c1)c1cncc(Br)c1", "protection from apoptosis": "-6.13%"}, {"compound": "CCN(CC)C(=O)[C@H]1CC(CC(=O)NCc2ccco2)C(=O)N2CCc3c([nH]c4ccccc34)[C@]12C", "note": "(stereo partly drawn)", "protection from apoptosis": "-1.53%"}, {"compound": "CCOc1cc(N2CCOCC2)c(OCC)cc1NC(=O)c1cc(C)nc2ccccc12", "protection from apoptosis": "7.08%"}, {"compound": "c1ccc(NCc2cccc3ccccc23)nc1", "protection from apoptosis": "-6.69%"}, {"compound": "COC(=O)[C@]1(Cc2ccccc2)N[C@H](CN(C)S(=O)(=O)c2ccc(OC(F)(F)F)cc2)[C@@H]2C(=O)N(C)C(=O)[C@@H]21", "protection from apoptosis": "-3.66%"}, {"compound": "Cc1nc2ccc(NC(=O)c3cccc(S(=O)(=O)N4CCOCC4)c3)cc2s1", "protection from apoptosis": "-1.06%"}, {"compound": "Cc1ccc(-c2csc(NC(=O)C3=COCCO3)n2)cc1C", "protection from apoptosis": "98.3% (active)"}, {"compound": "Cc1ccc(NC(=O)C2CC2)cc1S(=O)(=O)N1CCOCC1", "protection from apoptosis": "-4.34%"}, {"compound": "CN(CC(=O)NCC(c1ccccc1)N1CCCC1)S(=O)(=O)c1ccc(Cl)cc1", "note": "(stereo not drawn)", "protection from apoptosis": "-2.83%"}, {"compound": "Cc1occc(=O)c1OCc1ccc(F)cc1", "protection from apoptosis": "-6.87%"}, {"compound": "NS(=O)(=O)c1ccc(CNC(=O)c2cccc(S(=O)(=O)N3CCc4ccccc43)c2)cc1", "protection from apoptosis": "1.37%"}, {"compound": "CCS(=O)(=O)c1ccc2oc(SCC(=O)N3c4ccccc4CC3C)nc2c1", "note": "(stereo not drawn)", "protection from apoptosis": "-3.73%"}, {"compound": "CC[C@@H]1CCCCc2ccccc2[C@@H](C(=O)C[C@H](O)CC(C)=O)OC1=O", "protection from apoptosis": "-2.96%"}, {"compound": "CCCCNc1c(-c2ccc(OC)c(Sc3ccc(OC)cc3)c2)nc2ccc(Cl)cn12", "protection from apoptosis": "16.9%"}, {"compound": "COc1ccc(C(=O)NC2CCCc3c2cnn3-c2cccc(C)c2C)c(OC)n1", "note": "(stereo not drawn)", "protection from apoptosis": "32.4%"}, {"compound": "Cc1ccc(-c2nn(-c3ccccc3)cc2/C=N/NC(=O)c2ccc3c(c2)OCO3)cc1", "protection from apoptosis": "110% (active)"}, {"compound": "COc1cc(SC)ccc1C(=O)NNC(=O)C1COc2ccccc2O1", "note": "(stereo not drawn)", "protection from apoptosis": "-1.75%"}, {"compound": "CCOC(=O)C1=C(CN2CCc3ccccc32)NC(=O)NC1c1ccc(Cl)cc1", "note": "(stereo not drawn)", "protection from apoptosis": "-0.812%"}, {"compound": "C/C(CC(=O)Nc1ccc(N(C)C)cc1)=N\\NC(=O)c1ccccc1F", "protection from apoptosis": "1.37%"}, {"compound": "CCOC(=O)C1=C(CCc2ccccc2)NC(=O)NC1c1ccc2ccccc2c1", "note": "(stereo not drawn)", "protection from apoptosis": "93.7% (active)"}, {"compound": "COc1c(O)ccc2c1CN1CCc3cc4c(cc3C1C2)OCO4", "note": "(stereo not drawn)", "protection from apoptosis": "-2.11%"}, {"compound": "Cc1ccc(Nc2ccccc2N)cc1", "protection from apoptosis": "-7.56%"}, {"compound": "COc1ccc(S(=O)(=O)N(C)C[C@@H]2Oc3ccc(NC(=O)Nc4c(C)noc4C)cc3C(=O)N([C@H](C)CO)C[C@@H]2C)cc1", "protection from apoptosis": "4.1%"}, {"compound": "CC[C@H]1CN2CCc3cc(OC)c(OC)cc3[C@@H]2C[C@@H]1C[C@H]1NCCc2cc(OC)c(OC)cc21", "protection from apoptosis": "81.8% (active)"}, {"compound": "COc1ccc(OC)c(-c2csc(NC(=O)COC(=O)C3CC3)n2)c1", "protection from apoptosis": "-4.15%"}, {"compound": "C#CCOCCOCCOCCNc1nc(N2CCN(C(=O)[C@H](CO)n3cc([C@@H](N)C(C)C)nn3)CC2)nc(N2CCN(C(=O)[C@H](CCC(=O)O)n3cc([C@@H](N)[C@H](C)CC)nn3)CC2)n1", "protection from apoptosis": "-6.94%"}, {"compound": "COc1ccc(OCCCC(=O)Nc2cccc(S(=O)(=O)N3CCCCCC3)c2)cc1", "protection from apoptosis": "-3.4%"}, {"compound": "CCC(=O)NC(Nc1nc2ccc(C)cc2s1)(C(=O)OC)C(F)(F)F", "note": "(stereo not drawn)", "protection from apoptosis": "-2.12%"}, {"compound": "Cc1ccc(C)c(S(=O)(=O)N2CCN(c3ncnc4sccc34)CC2)c1", "protection from apoptosis": "112% (active)"}, {"compound": "Cc1cccc(NC(=O)Nc2nnc(-c3ccccc3)o2)c1", "protection from apoptosis": "-2.12%"}, {"compound": "Cc1onc(-c2c(F)cccc2Cl)c1C(=O)OCC(=O)N1C(C)CCCC1C", "note": "(stereo not drawn)", "protection from apoptosis": "1.7%"}, {"compound": "COc1cc(OC)cc(-c2cc3ccc(F)cc3cn2)c1", "protection from apoptosis": "3.7%"}, {"compound": "COc1ccc(S(=O)(=O)/N=C2\\C=C(NS(=O)(=O)c3ccccc3)C(=O)c3ccccc32)cc1", "protection from apoptosis": "1.27%"}, {"compound": "O=C(CC1SCCNC1=O)Nc1ccc(Cl)c(Cl)c1", "note": "(stereo not drawn)", "protection from apoptosis": "0.331%"}, {"compound": "CCOC(=O)C1=C(CN2CCCCCC2)NC(=O)NC1c1cccc([N+](=O)[O-])c1", "note": "(stereo not drawn)", "protection from apoptosis": "-5.34%"}, {"compound": "Cc1cc(NS(=O)(=O)c2ccc(NC(=O)c3cccnc3)cc2)nc(C)n1", "protection from apoptosis": "-3.28%"}, {"compound": "O=C(Nc1ccc(C(F)(F)F)cc1)c1cccc(-n2cnnn2)c1", "protection from apoptosis": "8.03%"}, {"compound": "COc1ccc(OCC(=O)NNC(=O)C2CCC2)cc1", "protection from apoptosis": "-4.44%"}, {"compound": "COC(=O)c1ccc(NC(=O)c2ccccc2NS(=O)(=O)c2ccccc2)cc1", "protection from apoptosis": "32.1%"}, {"compound": "C/C(=N\\NC(=O)Cc1ccc(Cl)cc1)c1ccccn1", "protection from apoptosis": "87.6% (active)"}, {"compound": "O=C(COC(=O)c1ccc(F)cc1)NCC1COc2ccccc2O1", "note": "(stereo not drawn)", "protection from apoptosis": "-5.32%"}, {"compound": "COc1cc(NC(=O)c2[nH]cnc2C(N)=O)cc(C(=O)Nc2cccc(C(F)(F)F)c2)c1", "protection from apoptosis": "114% (active)"}, {"compound": "Cc1ccc(-n2nc3cc(C)c(NC(=O)c4cccnc4)cc3n2)cc1", "protection from apoptosis": "-1.41%"}, {"compound": "CCC(CO)Oc1cc(NC(=O)c2cccc(F)c2)c2ncn(C(C)C)c2c1", "note": "(stereo not drawn)", "protection from apoptosis": "-0.224%"}, {"compound": "C/C(N)=C(/C#N)C(=O)COC(=O)c1cc(-c2cccc(Br)c2)nc2ccccc12", "protection from apoptosis": "-5.26%"}, {"compound": "COc1cc(/C=N/Nc2nc3ccccc3s2)ccc1O", "protection from apoptosis": "-9.44%"}]}]}
